Measurements published in PubChem BioAssay (Tox21).
Records with an inconclusive call do not appear. Calls of active or inactive are those of the source. Calls follow the shape of the dose curve; as a rule, active = well fitted cell-killing curve with a large enough effect in the repeat runs; inconclusive = weak or mixed curves; inactive = flat fitted curve, though single readings scatter.

Assay: qHTS RealTime-Glo MT Cell Viability Assay in HepG2 cells - 16 hour (AID 1224885); also: nearly all actives have a fitted effect of over 50% in size
Conditions: RealTime-Glo luminescence; series mostly up to 76.8 µM
From the text: U.S. Tox21 Program National Center for Advancing Translational Sciences [NCATS] NIH Chemical Genomics Center [NCGC] U.S. Environmental Protection Agency [EPA] National Institutes of Environmental Health Sciences [NIEHS] National Toxicology Program [NTP] U.S. Food and Drug Administration [FDA] Tox21 Assay Overview: Measure of cell viability is critical in the cell-base assay. Analysis of cell viability is necessary for the characterization of cell responses to cytotoxic drugs and environmental stress. A RealTime-Glo MT Cell Viability Assay to monitor cell viability in real time of continues cell culture during 40 hours of compound treatment was used to screen Tox21 10K library compounds in HepG2 cells. The RealTime-Glo MT Cell Viability Assay is a nonlytic, homogeneous, bioluminescent method to measure cell viability in real time using a simple, plate-based method. The assay involves adding NanoLuc luciferase and a cell-permeant prosubstrate to cells in culture. Viable cells reduce the proprietary prosubstrate to generate a substrate for NanoLuc luciferase. This substrate diffuses from cells into the surrounding culture medium, where it is rapidly used by the NanoLuc Enzyme to produce a luminescent signal. The signal correlates with the number of viable cells, making the assay well suited for cytotoxicity studies.
Tox21 Assay Protocol Summary: The mixture of HepG2 cell suspension and reagents were dispensed at 600cells/6 ul/well in 1536-well tissue culture treated black solid bottom plates using a Multidrop dispenser. After the assay plates were incubated at a 37 C/5% CO2 incubator for 5 hours, 23 nL of compounds dissolved in DMSO, positive and negative controls was transferred to the assay plate by a pintool work station. The plates were incubated at 37 C for 40 hours. The luminescence intensity were measured at 0h, 8h, 16h, 24h, 32h and 40h time points using ViewLux plate reader during compound treatment.

| SMILES | outcome |
| --- | --- |
| Oc1ccccc1Cl | inactive |
| CC1C=[C-]C=C1.[C-]#[O+].[C-]#[O+].[C-]#[O+].[Mn] | inactive |
| O=[N+]([O-])c1ccccc1 | inactive |
| O=c1ccc(=O)[nH][nH]1 | inactive |
| C=CC(N)=O | inactive |
| BrCCBr | inactive |
| O=C(O)c1ccccn1 | inactive |
| O=C(NC(=O)c1c(F)cccc1F)Nc1cc(Cl)c(OC(F)(F)C(F)C(F)(F)F)cc1Cl (stereo not given) | inactive |
| c1cc2c3c(cccc3c1)CC2 | inactive |
| COc1ccc2c3c1O[C@H]1[C@@H](O)C=C[C@H]4[C@@H](C2)N(C)CC[C@@]341 | inactive |
| CN(C)[C@@H]1C(=O)C(C(N)=O)=C(O)[C@@]2(O)C(=O)C3=C(O)c4c(O)cccc4[C@@](C)(O)[C@H]3C[C@@H]12 | inactive |
| Clc1ccc(Cl)cc1 | inactive |
| O=C1CCCN1 | inactive |
| CCN(CC)c1ccccc1 | inactive |
| CC(C)NC(=O)N1CC(=O)N(c2cc(Cl)cc(Cl)c2)C1=O | inactive |
| Nc1c(Cl)c(Cl)nc(C(=O)O)c1Cl | inactive |
| COC(=O)NC(=S)Nc1ccccc1NC(=S)NC(=O)OC | inactive |
| C1CN2CCN1CC2 | inactive |
| CCOC(=O)c1ccccc1C(=O)OCC | inactive |
| CN=C=S | inactive |

| SMILES | outcome |
| --- | --- |
| CCC(C)(CC)c1cc(NC(=O)c2c(OC)cccc2OC)on1 | inactive |
| ClCCBr | inactive |
| CCOP(=S)(OCC)Oc1cnc2ccccc2n1 | inactive |
| O=c1[nH]c(=O)[nH]c(=O)[nH]1 | inactive |
| CCCCCOC(=O)c1ccccc1C(=O)OCCCCC | inactive |
| Cc1ccc([N+](=O)[O-])cc1C | inactive |
| CCC[CH2][Sn]([Cl])([Cl])[Cl] | inactive |
| CCNc1nc(NC(C)C)nc(SC)n1 | inactive |
| CCCCOC(=O)c1ccccc1C(=O)OCCCC | inactive |
| O=c1n(Cl)c(=O)n(Cl)c(=O)n1Cl | inactive |
| CCCC1COC(Cn2cncn2)(c2ccc(Cl)cc2Cl)O1 (stereo not given) | inactive |
| COC(=O)NS(=O)(=O)c1ccc(N)cc1 | inactive |
| O=[N+]([O-])c1ccc([As](=O)(O)O)cc1 | inactive |
| CCOP(=S)(OCC)SCCSCC | inactive |
| CNC(=O)Oc1ccccc1OC(C)C | inactive |
| Nc1ccc(Oc2ccc(N)cc2)cc1 | inactive |
| C1CC2OC2CC1C1CO1 (stereo not given) | inactive |
| c1ccc2c(c1)oc1ccccc12 | inactive |
| O=[N+]([O-])c1ccc(Oc2ccc(Cl)cc2Cl)cc1 | inactive |
| CN1C(=O)CN=C(c2ccccc2)c2cc(Cl)ccc21 | inactive |
